Screening data as filed in PubChem BioAssay.
KKLEB cytotox – CF airway cell cytotoxicity counter-screen; activity change (cytotoxicity), % at 5 µM; 360,000 compounds, 0.36% hits; KKLEB CF airway cells viability, ATPlite luminescence, overnight; active compounds read low; cells stimulated with P. aeruginosa culture filtrate;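 active means corrected activity change at or below -50% at 5 µM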
Peg3 prom inh – inhibitors of Peg3 promoter; AID 588405; HeLa PEG-Prom luciferase reporter, luminescence, overnight; inhibition, % at 20 µM; 360,000 compounds, 1.7% hits;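 active means inhibition of at least 50% at 20 µM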
HIF-2a inh – blocks HIF-2a reporter activity; 786-0 RCC cells HIF-2a reporter, luciferase luminescence, overnight; inhibition, % at 18.8 µM; 360,000 compounds, 0.72% hits; AID 624352;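 active means inhibition of the luminescence signal of 40% or more relative to plate controls, in a single-dose primary screen at 18.75 µM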
CF NFkB inh – blocks PAF-induced NF-kB reporter in cystic fibrosis cells; KKLEB NF-kB-GFP reporter, GFP fluorescence overnight; inhibition, % at 5 µM; 360,000 compounds, 0.86% hits; AID 588850;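 active means at least 50% inhibition at 5 µM, scaled per plate between neutral and stimulator controls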;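 further: PAF is a Pseudomonas aeruginosa culture filtrate used as stimulus; plate controls were PAF-stimulated DMSO wells for no effect and unstimulated DMSO wells for full effect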
Shn3 inh set2 – reduces Shn3 3'UTR luciferase signal in osteoblasts; 360,000 compounds, 0.52% hits; Clone20 osteoblast Shn3 3'UTR firefly luciferase, 24 h; inhibition, % at 12.5 µM;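 active means mean inhibition of at least 75% with every replicate also reaching 75%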;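 further: 0% = median of neutral control wells and 100% = pilot-screen positive control compound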
MITF TRPM1 inh – reduces MITF-dependent TRPM1 promoter luciferase signal; SK-MEL-5 TRPM1 promoter luciferase, 24 h; inhibition, % at 12.5 µM; 330,000 compounds, 0.83% hits; AID 488899;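 active means mean inhibition across replicates of 60% or more, whatever share of single replicates reaches that level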
Starred values were filed as active, the others as inactive; ? = inconclusive; . = no result given. Hits are enriched below; roughly 2.7% of the tested compounds scored in any of these assays.

SMILES	KKLEB cytotox	Peg3 prom inh	HIF-2a inh	CF NFkB inh	Shn3 inh set2	MITF TRPM1 inh
O=C(Nc1c(Cl)cc2c(c1Cl)Cc1cc([N+](=O)[O-])ccc1-2)C(Cl)Cl	-14	-4	-25	-9	95*	-15
CCc1nc2ccc(C(=O)Nc3cc(-c4ccccc4)ccc3OC)cn2c1N(CC)CCN(C)C	-12	84*	-24	31	4	.
Cc1ccc(-c2nnc(NCc3nc4ccccc4[nH]3)c3ccccc23)cc1S(=O)(=O)N(C)C	-24	16	8	4	34	20
O=C(COC(=O)/C=C/c1ccc(OC(F)F)cc1)Nc1ccc2[nH]c(=O)[nH]c2c1	1	18	7	-6	97*	-10
Nc1cccc(C(=O)OCC(=O)Nc2cccc3c2C(=O)c2ccccc2C3=O)c1	15	26	-21	-93	-5	18
COc1ccc(C=C(C(=O)c2ccccc2)C(=O)c2ccccc2)cc1	-8	-319	-105	11	-39	.
CCN(CC)c1ccc(N2C(=O)/C(=C/c3cccnc3)SC2=S)cc1	-39	11	8	56*	18	12
O=C(c1c[nH]c2ccccc12)C(O)C(c1ccccc1)N1CCOCC1 (configuration not stated)	-9	0	3	11	-3	-6
Cc1ccccc1NC(=O)C1CCN(C(=O)N2CCOc3ccccc32)CC1	14	6	4	-36	3	.
C=CCn1c(SCC(=O)c2[nH]c(C)c(C(=O)OC)c2C)nc2scc(-c3ccc(OC)c(OC)c3)c2c1=O	-40	10	12	24	84	105*
CC1Cc2nc(SCC(=O)NCC3CCCO3)n(-c3ccccc3)c(=O)c2S1 (configuration not stated)	-4	-7	1	18	4	.
C=C(C)COc1ccc(-c2n[nH]c(C)c2-c2ccc(OC)cc2)c(O)c1	-15	80*	19	-11	40	6
Cc1cc(C)c2nc(N3CCC(C(=O)NCCCN4CCCCC4)CC3)sc2c1	-5	70*	4	26	-4	69*
Cn1nnnc1SCc1nc2scc(-c3ccccc3)c2c(=O)[nH]1	-5	2	-42	-6	10	-1
CCCOc1ccc(/C=C2/C(=O)ON=C2C)cc1Cl	-18	65*	4	-39	6	14
O=S(=O)(Cc1ccccc1)N=Nc1c(O)[nH]c2ccc(Br)cc12	2	12	15	-29	-10	32
Fc1ccc(Oc2nc(-c3ccccc3)nnc2C(F)(F)F)cc1	0	26	33	-13	5	7
COC1C(CO)OC(n2c3c(Cl)cccc3c3c4c(c5c6cccc(Cl)c6[nH]c5c32)C(=O)NC4=O)C(O)C1O (configuration not stated)	-36	28	34	-94	0	86*
CCOC(=O)c1ccc(N2C(=O)C=CC2=O)cc1	-8	103*	95*	19	88*	41
Cc1cc(-n2c(C)cc(C(=O)CSc3nncn3C(C)C)c2C)no1	14	-4	-14	-8	-20	-2
Cc1ccc(S(=O)(=O)N2CCCCC2)cc1NC(=O)c1cc(F)c(F)c(F)c1F	-13	5	7	14	11	5
CCOc1cc(/C=N/NC(N)=O)cc(Br)c1OCC(=O)Nc1cccc2ccccc12	-18	43	25	-4	51	-4
CNC(=O)CSc1nnc(C2CC2)n1-c1ccccc1	-6	-2	16	7	-16	-15
COc1cc(/C=C2\SC(=O)N(CCNC(=O)c3c(C)noc3C)C2=O)cc(OC)c1OC	2	9	26	0	2	10
CCOC(=O)c1cnc(-n2nc(C)cc2C)nc1NNc1nc(-c2ccccc2)cc(-c2ccccc2)n1	2	41	18	7	92*	62*
SMILES	KKLEB cytotox	Peg3 prom inh	HIF-2a inh	CF NFkB inh	Shn3 inh set2	MITF TRPM1 inh
CN(Cc1ccccc1)C(=O)c1ccc(Nc2nc(C(N)COCc3ccccc3)cs2)nc1 (configuration not stated)	-11	24	2	6	9	.
Nc1nnc(CC(=O)N/N=C/c2ccc(-c3ccc(Cl)cc3Cl)o2)s1	8	-4	-17	-4	-2	-13
Cc1ccc(-c2csc(NC(=O)CSc3nc4ccccc4c(=O)n3CCCN(C)C)n2)cc1	-19	70*	-40	0	-1	40
O=c1cc(NCc2ccccc2)[nH]c(=O)[nH]1	-4	5	9	-4	5	3
Cc1cc(-c2n[nH]c(=S)n2/N=C/c2ccccc2[N+](=O)[O-])n[nH]1	6	51*	9	0	-8	9
Cc1ccc(-c2csc3ncnc(SCC(=O)O)c23)cc1	-8	7	2	10	-4	4
COc1ccccc1N1CCN(C(=O)c2cccc(S(=O)(=O)N3c4ccccc4CC3C)c2)CC1 (configuration not stated)	-7	78*	11	38	40	7
Cc1ccc2c(c1)c1c3n2CCN(CC(N)=O)C3CCC1 (configuration not stated)	0	42	-72	22	-7	1
CCCNC(=O)C(Cc1ccc(C(F)(F)F)cc1)NC(=O)c1ccc(C#N)cc1 (configuration not stated)	-22	-14	10	-6	-14	.
NC(=O)/C=C/C(=O)Nc1ccc(Cl)cc1	-12	63*	13	-5	-2	2
COc1ccc(C(=O)C(CN2CCCC2)c2ccccc2)cc1 (configuration not stated)	-58*	104*	-5	54*	11	64*
O=C(CSc1ccc(-c2ccc(Cl)cc2)nn1)NC1CCCC1	-5	3	-9	3	6	0
COc1cc(OC)c(OC)cc1/C=C(\C#N)C(=O)NCc1cccs1	4	2	8	-16	17	6
Cc1nc(Nc2nc3c(c(=O)[nH]2)CCC3)nc2ccccc12	-3	86*	-82	65*	-22	15
COc1cc(O)c(C(=O)/C=C/c2ccccc2)c(OC)c1	-8	61*	-41	14	-76	.
COc1cccc(N2CCN(C(=S)Nc3ccccc3)CC2)c1	-2	110*	7	1	16	-3
CC(=NNC(=S)SCc1ccccc1)c1ccccn1	10	94*	-154	29	?	45
Cc1ccc(C(=O)O/N=C(\N)c2ccccn2)c(Cl)c1	-72*	103*	73*	-13	69	.
CCN1CCCC1CNC(=O)Cn1nc(C)n2nc(-c3ccccc3)cc2c1=O (configuration not stated)	5	16	-2	-7	-15	-2
